# Compounds without any hit were thinned out: in the full panel of roughly 83,000, 20% have a hit.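 For each line, cells grew in 96-well plates with the test compound present at a single concentration for 48 hours.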 A number with no mark means an inactive call. Calls of active or inactive are those of the source.
# Test system: HCC-2998 colon
# Test: NCI-60 one-dose screen, 48 h (100 = growth as untreated, 0 = no growth, -100 = all killed)
# Details: 10 µM unless noted
# Experimental: Growth inhibition of the HCC-2998 human tumor cell line is measured as a screen for anti-cancer activity. Cells are grown in 96 well plates and exposed to the test compound for 48 hours. Compounds are tested at a single concentration, which is 10^-5 M for most compounds. The reported endpoint is percent growth (GI% or GIPRCNT), where numbers from 0 - 100% represent growth inhibition, and numbers from -100% - 0 represent cell death. For example, a value of 40 represents 60% growth inhibition. A value of 0 means no net growth occurred over the course of the experiment. A value of -40 indicates 40% of cells at the beginning of the experiment died by the end of the experiment. A value of -100 means all cells are dead at the end of the experiment.
# NCI-60 Human Tumor Cell Lines Screen was performed using the standard one-dose NCI protocol, which is described in more detail at https://dtp.cancer.gov/discovery_development/nci-60/default.htm.
# Compounds with GIPRCNT values below 10 were considered active. Activity score was based on GIPRCNT using the following formula: […]
# Score is 0 for GIPRCNT values of 100 or above, 50 for GIPRCNT values of 0, and 100 for GIPRCNT values of -100.
row,Structure (SMILES),growth
1,N#C/C(C(=O)c1ccccc1)=C1/C(=O)Nc2ccc(Br)cc21,99.7%
2,CCN(CC)CCCNCc1cc(-c2ccccc2)nc2ccccc12,101%
3,COc1cc2c(O)n(CCCN3CCOCC3)c3c4cnc5cccc(c(=O)c3c2cc1OC)c54,59.2%
4,Cc1ccc2c(n1)C(=O)C(Cl)=C(Nc1ccc(N3CCN(C)CC3)cc1)C2=O,95.3%
5,O=C(N[C@@H]1CCCc2ccccc21)[C@H](CCC(=O)N1CCN(C2CCCCC2)CC1)N1C(=O)[C@@H](N2C(=O)OC[C@@H]2c2ccccc2)[C@H]1/C=C/c1ccccc1,11.6%
6,CCN(CC)c1ccc2cc(C(Nc3ccc(C)cc3)c3nnnn3C(C)(C)C)c(=O)oc2c1 (stereo not given),107%
7,COc1ccc(-c2ccc(NNC(=O)c3ccc(F)cc3)nn2)cc1OC,90.5%
8,c1nc(N2CCOCC2)c2[nH]ccc2n1,110%
9,O=C1/C(=C/c2ccc(OCc3ccccc3)cc2)Oc2cc(OCCN3CCCCC3)ccc21,90.5%
10,COc1ncc(-c2ccc3nccc(C#CCCCCC(=O)NO)c3c2)cc1NS(=O)(=O)c1ccc(F)cc1F,7.27% (active)
11,C=C(C)[C@@H]1CC[C@]2(C(N)=O)CC[C@]3(C)[C@H](CC[C@@H]4[C@@]5(C)C/C(=C/c6cccnc6)C(=O)C(C)(C)[C@@H]5CC[C@]43C)[C@@H]12,-15.9% [100 µM] (active)
12,Cn1c(=O)c(C#N)c(-c2ccco2)n2c(S(=O)(=O)Cc3ccccc3)nnc12,102%
13,CC(C)CCSC1=CC(=O)c2ccccc2C1=O,100%
14,OC(c1ccc(Cl)cc1)(c1ccc(Cl)cc1)C(O)(c1ccc(Cl)cc1)c1ccc(Cl)cc1,48.6%
15,COc1cc(NCc2ccccc2O)c2ncccc2c1,108%
16,C=C(C)[C@@H]1CC[C@]2(C)[C@H](CC[C@@H]3[C@@H]([C@@](C)(O)CCC=C(C)C)CC[C@]32C)[C@@]1(C)CCC(=O)O,-37.4% [100 µM] (active)
17,CC1(C)CC[C@]23CC[C@]4(C)[C@H](CC[C@@H]5[C@@]6(C)C/C(=C/c7cccnc7)C(=O)C(C)(C)[C@@H]6CC[C@]54C)[C@H]2[C@H]1OC3=O,49.9% [100 µM]
18,CN(C)CCCNc1nc(-c2cccc(C(Cl)(Cl)Cl)c2)nc(C(Cl)(Cl)Cl)n1,107%
19,COc1c(B(O)O)cccc1-c1nc2ccc3[nH]ncc3c2c2c1CCC2,88.8%
20,C#CC(OC(=O)N(C)C)(c1ccccc1)c1ccc(F)cc1 (stereo not given),86.3%

row,Structure (SMILES),growth
1,COc1ccc(-c2cc(-c3ccc(Cl)cc3)nc(SCCCCCCC(=O)NO)n2)cc1,59.8%
2,O=c1[nH]c2cc(Cl)c(Cl)cc2n2cc3ncccc3c12,88%
3,O=C1COCCN1c1ccc(NCc2cn(Cc3cccc4ccccc34)c3ccccc23)cc1,103%
4,CCc1ccc(C2=C/C(=C/c3ccccc3)C(=O)N2CCc2ccc(S(N)(=O)=O)cc2)cc1,109%
5,O=C1COCCN1c1ccc(NCc2cn(Cc3ccc(F)cc3)c3ccccc23)cc1,81.9%
6,CCc1ccc(NC(=O)N[C@@H](Cc2cc(F)cc(F)c2)C(=O)N[C@@H]2C(=O)N3C[C@H](O)C[C@H]3C(=O)N3CCOC[C@H]3C(=O)N[C@@H](C)C(=O)N3C[C@H](C)C[C@H]3C(=O)O[C@H]2C)cc1,32.1%
7,O=C(CCCCCCSc1nc(-c2ccc(Cl)cc2)cc(-c2ccc(Cl)cc2)n1)NO,78.7%
8,Cc1ccc(S(=O)(=O)n2cc(C(=O)C(=O)N3CCCCC3)c3ccccc32)cc1,82.3%
9,COc1ccc2nc3cc(Cl)ccc3c(Nc3ccc(O)cc3)c2c1,62.1%
10,CCCOc1ccc(-c2nc(-c3ccc(N)cc3)cs2)cc1,114%
11,Cc1cc(C)c(-c2cc(O)c(-c3c(C)cc(C)cc3C)cc2O)c(C)c1,45.8%
12,C=CCCC1(C)NC(=O)NC1=O (stereo not given),104%
13,CCCN1CC(c2ccc(OC)c(OC)c2)=C(c2cn(C(=O)OCC)c3ccccc23)C1=O,78.3%
14,CCOC(=O)C(=Cc1ccccc1[N+](=O)[O-])C(=O)OCC,48.3%
15,CCOc1cc(/C=N\NC(=O)N/N=C/c2ccc(O)c(OCC)c2)ccc1O,41%
16,O=C1NC(=O)C(Cc2ccccc2)(Cc2ccccc2)N1,104%
17,CCCCCCCCCCCCCC[n+]1cccc(C(N)=O)c1,-51.8% (active)
18,CC1Cc2c(Cl)ncnc2N(C)c2ccccc21 (stereo not given),34.5%
19,CC(C)C1=NOC(=O)C1=Cc1cn(-c2ccccc2)nc1-c1ccc(Br)cc1,76.2%
20,CC(C)c1ccc(C(=O)Nc2nc3ccc(O)cc3s2)cc1,-8.31% (active)
